Measured values: PubChem BioAssay AID1224904 (Broad Institute, 2016)
About 290 (0.78%) of roughly 37,000 compounds were called active. Not shown: some 10% with an inconclusive outcome.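 Rule for the calls: active = mean inhibition of at least 10% in the main channel, exceeding the control channel by a set limit; inconclusive = inhibition of 10% or more but channel gap under a set limit; inactive = mean inhibition below 10%.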 What follows is part of a selection rich in actives, with near analogues and random picks from the rest.

Assay: inhibitors of DUX4-driven ZSCAN4 reporter expression, primary screen, 293T cells, Gaussia and Italica luciferase (AID 1224904);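 for activity change, negative = inhibition: 0% = median of neutral control wells and -100% = median of positive control wells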
Settings: 293T-iDUX4 ZSCAN4-Gaussia luciferase reporter, 24 h, stronger effect = lower value, concentration not given here; for Gaussia minus Italica difference: measured here: selective DUX4 reporter inhibition
[1] = measured here: Italica tet-on control reporter

In the case of `CN(C)C(=O)[C@@H]1[C@@H](CO)[C@@H]2Cn3c(cccc3=O)[C@H]1N2CC1CCCCC1`, the activity change, negative = inhibition is reported as -1.56% (inactive), the activity change, negative = inhibition [1] is reported as -4.57% and the Gaussia minus Italica difference is reported as 3%.
In the case of `O=C(C[C@@H]1CC[C@@H]2[C@H](COC[C@H](O)CN2S(=O)(=O)c2ccc(F)cc2)O1)NCc1ccc(Cl)c(Cl)c1`, the activity change, negative = inhibition is reported as -7.18% (inactive), the activity change, negative = inhibition [1] is reported as -12.4% and the Gaussia minus Italica difference is reported as 5.22%.
For `COc1ccc(S(=O)(=O)N2CC[C@@H]3[C@@H](CO)Nc4ccc(C#Cc5cccnc5)cc4[C@@H]32)cc1`, the activity change, negative = inhibition was 2.41% (inactive), the activity change, negative = inhibition [1] was -7.96% and the Gaussia minus Italica difference was 10.4%.
With `COc1ccccc1-c1ccc2n(c1=O)C[C@@H]1[C@@H](CO)[C@H](C(=O)NCc3ccccc3Cl)N[C@H]21` the activity change, negative = inhibition was -0.143% (inactive), the activity change, negative = inhibition [1] was -7.51% and the Gaussia minus Italica difference was 7.37%.
In the case of `COCC(=O)N1[C@@H](CO)[C@H](c2ccccc2)C12CN(C(=O)NC1CCCCC1)C2`, the activity change, negative = inhibition is reported as 12.7% (inactive), the activity change, negative = inhibition [1] is reported as 4.2% and the Gaussia minus Italica difference is reported as 8.54%.
In the case of `CCCNC(=O)C[C@H]1CC[C@H]2[C@@H](COc3ccc(NC(=O)Nc4c(C)noc4C)cc3C(=O)N2C)O1`, the activity change, negative = inhibition is reported as 1.35% (inactive), the activity change, negative = inhibition [1] is reported as 1.62% and the Gaussia minus Italica difference is reported as -0.269%.
In the case of `O=C(NCC1CC1)[C@@H]1[C@@H](CO)[C@@H]2Cn3c(ccc(-c4ccncc4)c3=O)[C@@H]2N1Cc1cocn1`, the activity change, negative = inhibition is reported as -0.331% (inactive), the activity change, negative = inhibition [1] is reported as -1.44% and the Gaussia minus Italica difference is reported as 1.11%.
For `CCS(=O)(=O)N1CCC2(CC1)CN[C@H](CO)c1c2c2ccc(OC)cc2n1C`, the activity change, negative = inhibition was 14.5% (inactive), the activity change, negative = inhibition [1] was 10.9% and the Gaussia minus Italica difference was 3.59%.
With `COc1ccccc1C#Cc1ccc([C@H]2[C@@H](C#N)N(C(=O)C3CCCCC3)[C@@H]2CO)cc1` the activity change, negative = inhibition was -1.13% (inactive), the activity change, negative = inhibition [1] was -0.0756% and the Gaussia minus Italica difference was -1.05%.
In the case of `O=C(c1ccncc1)N1CC2(C1)[C@@H](c1ccccc1)[C@H](CO)N2C(=O)c1ccncc1`, the activity change, negative = inhibition is reported as 9.03% (inactive), the activity change, negative = inhibition [1] is reported as 0.77% and the Gaussia minus Italica difference is reported as 8.26%.
With `Cc1ccccc1-c1ccc(C2[C@@H]3CN(C(=O)C4CCCCC4)C[C@H]2N3)cc1` (some centres not stated) the activity change, negative = inhibition was -6.47% (inactive), the activity change, negative = inhibition [1] was -0.357% and the Gaussia minus Italica difference was -6.12%.
For `N#C[C@H]1[C@@H](c2ccc(-c3ccccc3F)cc2)[C@H](CO)N1C(=O)c1ccccn1`, the activity change, negative = inhibition was 2.62% (inactive), the activity change, negative = inhibition [1] was 1.69% and the Gaussia minus Italica difference was 0.933%.
In the case of `CCCNC(=O)N1C[C@@H](O)COC[C@H]2O[C@H](CC(=O)NCCCN3CCOCC3)CC[C@@H]21`, the activity change, negative = inhibition is reported as 5.88% (inactive), the activity change, negative = inhibition [1] is reported as 6.39% and the Gaussia minus Italica difference is reported as -0.509%.
With `C/C=C/c1ccc2c(c1)O[C@@H](CN(C)C(=O)c1ccccn1)[C@H](C)CN([C@@H](C)CO)S2(=O)=O` the activity change, negative = inhibition was -2.65% (inactive), the activity change, negative = inhibition [1] was 3.66% and the Gaussia minus Italica difference was -6.3%.
With `COc1ccccc1C#Cc1cnc2c(c1)C(=O)N([C@@H](C)CO)C[C@@H](C)[C@H](CN(C)C(=O)CN(C)C)O2` the activity change, negative = inhibition was -1.64% (inactive), the activity change, negative = inhibition [1] was -4.12% and the Gaussia minus Italica difference was 2.47%.
In the case of `CC=Cc1ccc2n(c1=O)C[C@@H]1[C@@H](CO)[C@H](C(=O)N(C)C)N(CC3CCOCC3)[C@H]21` (mixture of isomers), the activity change, negative = inhibition is reported as 3.1% (inactive), the activity change, negative = inhibition [1] is reported as 6.26% and the Gaussia minus Italica difference is reported as -3.17%.
With `COc1cccc(C#Cc2ccc3c(c2)[C@@H]2[C@@H](CCN2S(=O)(=O)c2ccc(C)cc2)[C@@H](CO)N3)c1` the activity change, negative = inhibition was 8.73% (inactive), the activity change, negative = inhibition [1] was 11.9% and the Gaussia minus Italica difference was -3.21%.
For `CO[C@@H]1CN(C)C(=O)c2cc(NS(=O)(=O)c3cn(C)cn3)ccc2OC[C@@H](C)N(CCC(F)(F)F)C[C@H]1C`, the activity change, negative = inhibition was 2.8% (inactive), the activity change, negative = inhibition [1] was 2.78% and the Gaussia minus Italica difference was 0.0206%.
With `CNC(=O)C[C@@H]1CC[C@H]2[C@H](COc3ccc(NC(=O)C4CC4)cc3C(=O)N2C)O1` the activity change, negative = inhibition was 2.13% (inactive), the activity change, negative = inhibition [1] was -0.014% and the Gaussia minus Italica difference was 2.15%.
With `CCC(=O)N1CC2(C1)[C@@H](c1ccccc1)[C@H](CO)N2CC1CCOCC1` the activity change, negative = inhibition was -0.159% (inactive), the activity change, negative = inhibition [1] was 8.93% and the Gaussia minus Italica difference was -9.09%.
In the case of `CCCC#Cc1ccc([C@@H]2[C@@H](C#N)N(C(=O)C3CCC3)[C@H]2CO)cc1`, the activity change, negative = inhibition is reported as 0.61% (inactive), the activity change, negative = inhibition [1] is reported as 1.62% and the Gaussia minus Italica difference is reported as -1.01%.
With `C[C@@H](O)C#Cc1ccc([C@@H]2[C@H]3CN(S(=O)(=O)c4ccccc4)CCCCN3[C@H]2CO)cc1` the activity change, negative = inhibition was 25.7% (inactive), the activity change, negative = inhibition [1] was 12.9% and the Gaussia minus Italica difference was 12.9%.
With `C[C@@H](NC(=O)[C@@H]1[C@@H](CO)[C@@H]2Cn3c(ccc(C4=CCCCC4)c3=O)[C@@H]2N1C)c1ccccc1` the activity change, negative = inhibition was 3.54% (inactive), the activity change, negative = inhibition [1] was 1.39% and the Gaussia minus Italica difference was 2.15%.
With `CCC(=O)N1CC2(C1)CN(Cc1nccs1)[C@@H](CO)c1c2c2ccc(OC)cc2n1C` the activity change, negative = inhibition was 20% (inactive), the activity change, negative = inhibition [1] was 2.76% and the Gaussia minus Italica difference was 17.3%.
With `O=C(C[C@@H]1CC[C@@H]2[C@H](COC[C@H](O)CN2CC2CCOCC2)O1)NCC1CCCCC1` the activity change, negative = inhibition was 3.21% (inactive), the activity change, negative = inhibition [1] was 11.5% and the Gaussia minus Italica difference was -8.33%.
In the case of `O=C(Cc1ccccc1)N1C[C@@H]2[C@H](c3ccccc31)[C@@H](CO)N2C(=O)C1CCOCC1`, the activity change, negative = inhibition is reported as 1% (inactive), the activity change, negative = inhibition [1] is reported as 2.15% and the Gaussia minus Italica difference is reported as -1.15%.
With `C[C@@H]1CN([C@H](C)CO)C(=O)c2c(c3ccccc3n2C)-c2ccccc2CO[C@@H]1CN(C)Cc1ccccc1C(F)(F)F` the activity change, negative = inhibition was -42% (active), the activity change, negative = inhibition [1] was -5.06% and the Gaussia minus Italica difference was -36.9%.
In the case of `CC(C)[C@@H]1COCc2cnnn2CCC[C@H](C)C(=O)N1`, the activity change, negative = inhibition is reported as -1.36% (inactive), the activity change, negative = inhibition [1] is reported as -1.01% and the Gaussia minus Italica difference is reported as -0.347%.
With `COc1ccc(S(=O)(=O)N2CCCCN3[C@H](CO)[C@@H](c4ccc(C#CC(C)C)cc4)[C@H]3C2)cc1` the activity change, negative = inhibition was -31.7% (active), the activity change, negative = inhibition [1] was -3.69% and the Gaussia minus Italica difference was -28%.
For `COc1ccc2c3c([nH]c2c1)[C@@H](CO)N(Cc1cc(F)ccc1F)CC31CN(C(=O)C2CCC2)C1`, the activity change, negative = inhibition was -77.2% (active), the activity change, negative = inhibition [1] was -43.6% and the Gaussia minus Italica difference was -33.6%.
